# Bioassay records from PubChem.
# Shown are actives, neighbours in structure and some others; about 15% of the full set was active somewhere.
# 12-LOX inh: blocks human arachidonate 12S-lipoxygenase; purified 12hLO, xylenol orange hydroperoxide absorbance; P18054; 1.1% of 580,000 active; Potency, µM (doses to about 108 µM), for inactives: at the top dose activity change, negative = inhibition, actives largely listed as inhibitors; AID 1671190
# Target sequence (P18054 whole entry, looked up): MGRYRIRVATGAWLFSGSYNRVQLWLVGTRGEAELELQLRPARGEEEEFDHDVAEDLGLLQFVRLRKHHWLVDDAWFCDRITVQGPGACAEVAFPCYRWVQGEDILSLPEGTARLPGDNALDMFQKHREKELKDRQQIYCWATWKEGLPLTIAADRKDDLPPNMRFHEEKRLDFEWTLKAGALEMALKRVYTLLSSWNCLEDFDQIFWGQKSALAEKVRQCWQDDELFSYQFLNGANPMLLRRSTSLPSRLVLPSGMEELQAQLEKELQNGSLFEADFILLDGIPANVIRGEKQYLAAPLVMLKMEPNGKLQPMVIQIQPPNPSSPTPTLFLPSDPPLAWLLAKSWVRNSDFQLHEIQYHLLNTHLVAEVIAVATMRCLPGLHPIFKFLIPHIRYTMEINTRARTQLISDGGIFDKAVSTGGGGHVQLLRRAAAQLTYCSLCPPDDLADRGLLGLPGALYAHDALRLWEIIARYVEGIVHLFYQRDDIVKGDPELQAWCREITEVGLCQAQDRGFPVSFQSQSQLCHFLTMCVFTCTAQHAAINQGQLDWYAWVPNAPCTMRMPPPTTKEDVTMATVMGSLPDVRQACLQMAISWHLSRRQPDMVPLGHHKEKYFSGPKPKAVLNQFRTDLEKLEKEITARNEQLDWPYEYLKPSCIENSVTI
#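 Purified human 12hLO at 150 nM in 25 mM Hepes, 0.01% Triton X-100, pH 7.0, preincubated 15 min at room temperature with compound. Reaction started with 40 uM arachidonic acid, 30 min at room temperature. Hydroperoxide measured by Fe-xylenol orange, 573/405 nm absorbance ratio.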
# TDP1 cell CPT: DT40-hTDP1 cell growth loss with CPT; AID 686979; Potency, µM (highest dose often 46.2 µM), inactives show top-dose activity change, negative = growth inhibition, most hits filed as inhibitors; 12% of 420,000 active; chicken DT40 Tdp1-/-;hTDP1 cells + 20 nM CPT, ATP luminescence, 48 h; also: nearly all actives have a fitted effect of over 55% in size
#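 Cell growth measured by CellTiter-Glo luminescence after a minimum 48 h, 37 C compound exposure with 20 nM CPT in Tdp1-knockout DT40 cells stably expressing hTDP1, seeded 400/well; qHTS titration format.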
# TDP1 cell noCPT: qHTS for Inhibitors of human tyrosyl-DNA phosphodiesterase 1 (TDP1): qHTS in cells in absence of CPT. DT40 Tdp1-/- hTDP1 cells, no CPT, ATP luminescence, 48 h. Potency, µM (series often up to 46.2 µM), for the others: top-dose activity change, negative = growth inhibition, usual class: inhibitors. 15% of 420,000 active; also: nearly all actives have a fitted effect of over 55% in size
#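 Stably hTDP1-transfected Tdp1-null chicken DT40 cells were treated with library compounds minus camptothecin and grown for at least 48 hr at 37 °C, after which cellular ATP was quantified by luminescence.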
# Gal4-VP16 FLuc: inhibits Gal4-VP16 luciferase reporter, ROR gamma counter-screen; Drosophila S2 Gal4-VP16 UAS-luciferase, luminescence, 20 h; Potency, µM (top dose mostly 53.6 µM), for inactives: at the highest dose activity, negative = inhibition, most hits filed as inhibitors; 3.5% of 310,000 active;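 also: Gal4-VP16 expression switched on by copper sulfate through the metallothionein promoter; nearly all actives have a fitted effect of over 50% in size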
# ELG1 repair inh: ELG1-dependent DNA repair inhibition; 2.3% of 330,000 active; Potency, µM (doses to about 46.1 µM), for the others: at the top dose activity change, negative = inhibition, actives largely listed as inhibitors; HEK293T ELG1-luciferase reporter, luminescence, 16 h; DNA damage induced by 5-fluorouridine; also: nearly all actives have a fitted effect of over 55% in size
#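 5-Fluorouridine DNA damage + compound/DMSO, 2,000 cells/well, 16 h, 37 °C/5% CO2. ONE-Glo, 30 min RT, luminescence. Readout = decrease in reporter signal.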
# RORg inh: ROR gamma (mouse) transcription inhibition; 5.4% of 310,000 active; Drosophila S2 Gal4-RORgamma UAS-luciferase reporter, 20 h; Potency, µM (titrated, usually from 53.6 µM), for inactives: at the top dose activity change, negative = inhibition, usual class: inhibitors; P51450; also: nearly all actives have a fitted effect of over 60% in size
#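 Drosophila Schneider cells stably carrying a metallothionein-driven Gal4 DBD–ROR gamma fusion and a UAS-Photinus luciferase reporter were exposed to compound for 1 hr, then induced with copper sulfate (700 uM final) for 20 hr at ambient temperature before luminescence reading.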
# An asterisk follows results filed as active; ? = inconclusive; . = not tested or not shown; [ ] = dose if it differs, or a comment. Calls follow the shape of the dose curve; as a rule, active = well fitted curve in the direction sought with a large enough effect; inconclusive = small, poorly fitted or top-dose-only effect, or another doubt; inactive = no such curve, though single readings can be large; an effect the other way counts as inactive or inconclusive. % is scaled to controls: 0 for no effect and ±100 for the full control effect; potency is read from the fitted curve at half-maximal effect.
SMILES,12-LOX inh,TDP1 cell CPT,TDP1 cell noCPT,Gal4-VP16 FLuc,ELG1 repair inh,RORg inh
CCC(=O)Nc1cccc(-c2nc3cc(OC)ccc3o2)c1,-1%,.,.,.,.,.
CCOc1ccccc1NC(=O)Cn1c(=O)c(-c2noc(C)n2)c2n(c1=O)CCCC2,40%,.,.,.,.,.
Fc1ccc(N/N=C/c2ccncc2)c(F)c1,?,-2%,-21%,18%,?,?
COc1ccc(N2C3=[N+](CCCC3)CC2(C)O)cc1 (stereo not drawn),25%,4.1µM*,3.7µM*,-10%,-15%,-5%
C=C1C(=O)OC2C=C(CO)CCC=C(CO)CC(OC(=O)C(C)C)C12 (stereo not drawn),7%,2.9µM*,2.9µM*,.,.,.
CC(C)c1noc(CCCC(=O)Nc2ccccc2OC2CCCC2)n1,-6%,.,.,.,.,.
CN1CCN(c2cc(-c3ccccc3)nc3cc(-c4ccc(F)cc4)nn23)CC1,?,4.1µM*,5.8µM*,-5%,23µM*,-3%
CCCCC(=O)OC1CCC2C3CCc4cc(O)ccc4C3CC[C@]12C (stereo partly drawn),.,.,.,?,.,15%
O=C(Nc1nc(-c2ccccc2)cs1)C1c2ccccc2Oc2ccccc21,1%,-22%,-22%,16%,1%,-28%
Cc1ccc(C(=O)c2ccccc2C(=O)OCC(=O)NCCc2ccc(Cl)cc2Cl)cc1,-25%,?,?,?,-11%,?
COc1ccc(CN2C=C(C(=O)O)C(C)=NS2(=O)=O)cc1F,-4%,.,.,.,.,.
COc1ccc(CCNC(=O)c2ccc(Cn3c(SCC(=O)NCCC(C)C)nc4cc5c(cc4c3=O)OCO5)cc2)cc1OC,?,0%,-17%,.,.,.
COC(=O)C1=C(C)N=C2SC=C(CC(=O)Nc3cc(C)cc(C)c3)N2C1c1ccccc1OC (stereo not drawn),-1%,.,.,.,.,.
C/C(=N/N=C(c1ccccc1)c1ccccc1)c1cccnc1,4%,.,.,.,.,.
O=C(Nc1ccc(Cl)cc1)N[C@H]1CC[C@H](CCn2cc(-c3ccccc3F)nn2)O[C@@H]1CO,?,8.2µM*,9.2µM*,.,.,.
COc1ccc(OC)c(-c2noc(CSc3nnc(Cc4ccccc4)n3-c3cccc(C)c3)n2)c1,-6%,18µM*,23µM*,.,.,.
CCCn1nc(C(=O)NCC(c2cccs2)N(C)C)c2ccccc2c1=O (stereo not drawn),28%,.,.,.,.,.
O=C(O)c1cccc(-n2sc3ccccc3c2=O)c1,11µM*,?,?,.,24%,.
CCN(CC)S(=O)(=O)c1ccc2oc(C(=O)N3CCCCCC3)c(C)c2c1,0%,?,9.2µM*,-12%,?,6%
CC1=C(C(=O)Nc2ccc(C)cc2C)C(c2ccccc2)n2ncc(C(=O)Nc3ccccc3)c2N1 (stereo not drawn),-1%,?,?,.,.,.
CC(C)(CC(=O)N1CCN(c2ccc(Cl)cc2)CC1)CC1=NS(=O)(=O)c2ccccc2N1,0%,18µM*,12µM*,?,?,-14%
CCOC(=O)c1c(CN2CCC(C(=O)NCC(F)(F)F)CC2)nc2ccccc2c1C,9%,.,.,.,.,.
c1ccc(-c2noc(CSc3nnnn3C3CC3)n2)cc1,-1%,.,.,.,.,.
CCOc1ccc(Br)cc1C(=O)N/N=C/c1ccccn1,.,?,?,2%,12µM*,11µM*
Cc1c(NC(=O)C(C)(C)Oc2ccc(Cl)cc2)cccc1-c1nc2ncccc2o1,-19%,16µM*,23µM*,.,.,.
SMILES,12-LOX inh,TDP1 cell CPT,TDP1 cell noCPT,Gal4-VP16 FLuc,ELG1 repair inh,RORg inh
CC(C)Cn1c(SCC(N)=O)nnc1-c1cccc(S(=O)(=O)N2CCOCC2)c1,375%,10%,0%,.,?,.
COCCNc1oc(-c2ccc(COc3ccc(OC)cc3)o2)nc1C#N,?,-26%,?,.,.,.
CCc1ccccc1NC(=O)C(CC)Sc1nc2cc3c(cc2c(=O)n1Cc1ccco1)OCO3 (stereo not drawn),-4%,16µM*,?,7%,11%,-12%
Cn1nc(CC(=O)NCc2ccc(F)cc2)c2ccccc2c1=O,-1%,13µM*,18µM*,?,?,22%
CCCn1c(Cn2ccnc2C)nc2cc(NC(=O)c3ccccc3OC)ccc21,11%,.,.,.,.,.
Cc1ccc(-c2ocnc2C(=O)Nc2ccccc2NC(=O)c2ccccn2)cc1,3%,21µM*,?,11µM*,-19%,1.6µM*
CC1(C(=O)Nc2ccc3c(c2)OCCO3)CCN1C(=O)CC1CCCC1 (stereo not drawn),11%,?,?,.,.,.
COc1ccc(-c2noc(CSc3nnc(Cc4ccccc4)n3-c3ccccc3)n2)cc1OC,-11%,23µM*,13µM*,.,.,.
COC(=O)Nc1nc(C)c(C(=O)c2ccccc2)s1,-10%,8.2µM*,12µM*,-1%,0%,-1%
O=C(CCCCCCCC(=O)Nc1ccc(C(=O)c2ccccc2)cc1)Nc1ccc(C(=O)c2ccccc2)cc1,40µM*,.,.,.,.,.
CN1CC(=O)N(C2CCC2)Cc2c(NCCCO)ncnc21,11%[176 µM],.,.,.,.,.
COc1cccc(CC(=O)NC2CCN(c3cnn(C)c(=O)c3)CC2)c1,-2%,.,.,.,.,.
N#C/C(=C\c1ccco1)c1nc2ccccc2s1,?,9%,-27%,?,?,-43%
c1ccc(-n2cnnc2SCc2nc3ccccc3s2)cc1,0%,2%,-24%,8%,?,?
COc1ccccc1N(CC(=O)NC1CCCC1)C(=O)c1csnn1,0%,2%,?,-1%[0.365 µM],17%,0%
COc1ccccc1NC(=O)Cn1nc(N2CCN(c3cccc(Cl)c3)CC2)ccc1=O,33%,.,.,.,.,.
COc1ccccc1CC(=O)N1CCCc2ncc(C(=O)NCc3ccc(OC)c(OC)c3)cc21,6%,.,.,.,.,.
CCn1c(-c2cc(C3CC3)nc3ccccc23)n[nH]c1=S,?,-23%,?,-17%,?,?
CC1CCCCC1NC(=O)/C(C#N)=C/c1ccccc1F (stereo not drawn),-9%,-104%,-100%,11µM*,26µM*,11µM*
COc1ccc(CC(=O)Nc2cccc(S(=O)(=O)N3CCCC3)c2)cc1OC,0%,15µM*,18µM*,.,?,.
O=S(=O)(c1cccc(-c2nnc(SCc3nc4ccccc4s3)o2)c1)N1CCOCC1,6%,18µM*,?,7%,?,3%
O=C(COC(=O)Cc1ccc(Br)cc1)NCc1ccccc1,20%,-22%,-18%,.,.,.
O=C(Nc1ccc(Br)cc1)c1cnc(-c2ccc(F)cc2)nc1-c1ccncc1,16%,.,.,.,.,.
Cc1ccc(C(=O)N(C)CCOc2ccccc2)cc1S(=O)(=O)N1CCOCC1,2%,?,?,.,-1%,.
